Results from PubChem BioAssay AID1851 (National Center for Advancing Translational Sciences (NCATS), 2009).
Out of some 16,000 compounds screened, about 2,600 (16%) were called active. Roughly 20% stayed inconclusive and do not appear here. These entries were drawn from the full list. Unmarked numbers belong to inactive results. The call rests on the fitted dose curve; in most records, active means well fitted curve in the direction sought with a large enough effect; inconclusive means small, poorly fitted or top-dose-only effect, or effect the other way; inactive means no such curve, though single readings can be large or run the other way.

Target: Cytochrome P450 2D6 (Homo sapiens) (UniProt P10635)
Assay: Cytochrome panel assay with activity outcomes
Details: recombinant CYP, pro-luciferin dealkylation, luminescence, p450-cyp2d6; series mostly up to 57.1 µM; activity, negative = inhibition: at the top concentration
On the % scale 0 is the no-effect control and ±100 the full control effect.

Cytochrome P450 2D6 (Homo sapiens), sequence (P10635 whole entry, looked up): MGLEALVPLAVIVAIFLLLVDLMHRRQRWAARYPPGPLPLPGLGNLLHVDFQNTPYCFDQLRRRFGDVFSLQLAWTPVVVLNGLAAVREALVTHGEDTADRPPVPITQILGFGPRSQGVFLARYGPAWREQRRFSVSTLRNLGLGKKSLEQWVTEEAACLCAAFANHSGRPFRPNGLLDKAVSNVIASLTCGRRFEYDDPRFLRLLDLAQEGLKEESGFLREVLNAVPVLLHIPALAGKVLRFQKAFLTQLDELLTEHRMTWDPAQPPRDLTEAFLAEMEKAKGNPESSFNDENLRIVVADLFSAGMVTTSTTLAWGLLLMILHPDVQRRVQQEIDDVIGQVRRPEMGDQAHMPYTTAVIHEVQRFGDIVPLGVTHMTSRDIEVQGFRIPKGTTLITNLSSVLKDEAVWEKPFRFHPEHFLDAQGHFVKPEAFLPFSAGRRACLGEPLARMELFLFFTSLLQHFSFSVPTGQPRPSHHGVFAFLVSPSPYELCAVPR

Row | Structure (SMILES) | activity, negative = inhibition | AC50
1 | O=C(CCc1ccccc1)NCc1cccnc1 | -16.4% | –
2 | Cc1nn(C(C)C(=O)Nc2sc3c(c2C#N)CCCC3)c(C)c1[N+](=O)[O-] (stereo not given) | 1.12% | –
3 | COc1ccc(-c2ccc(=N)n(CCCC(=O)O)n2)cc1 | – | 3.98 µM (active)
4 | Cc1cc(Br)ccc1NCc1ccccn1 | – | 15.8 µM (active)
5 | CCOc1cc2[nH]c(=O)n(CCCC(=O)NCc3ccc(OC)cc3)c(=O)c2cc1OCC | -1.12% | –
6 | CNc1nc(-c2c(C)noc2C)nc2ccccc12 | -7.2% | –
7 | COc1cccc(-c2ccc3ncnc(NCc4cccnc4)c3c2)c1 | – | 10 µM (active)
8 | COc1ccc2c(c1)C(=O)N(c1ccccc1)C(=O)C2 | 6.59% | –
9 | COc1ccc(C(=O)Nc2cccc(OC(=O)c3ccc(C)c(C)c3)c2)cc1 | -14% | –
10 | COCCn1c(=O)c(-c2ccccc2)nc2cnc(Nc3ccccc3)nc21 | 0.836% | –
11 | Cc1noc(C)c1-c1nc(Nc2ccccc2)c2ccccc2n1 | 6.91% | –
12 | Oc1ccc2ccccc2c1Cc1c(O)ccc2ccccc12 | 3.09% [at 11.4 µM] | –
13 | COc1ccc(-n2c(CNc3ccc(C)cc3)nnc2SCC(=O)Nc2nc(-c3ccccc3)cs2)cc1 | -1.16% | –
14 | CCC(Sc1nc2n[nH]c(C)c2c(=N)n1-c1cccc(Cl)c1)C(=O)NCCOC (stereo not given) | -29.6% | –
15 | CCNc1ncc2nc(CCc3ccccc3)c(=O)n(CCOC)c2n1 | – | 0.398 µM (active)
16 | O=C(O)[C@@H](S)[C@H](S)C(=O)O | -4.31% [at 11.4 µM] | –
17 | C[C@@H](CCc1ccc(O)cc1)NCCc1ccc(O)c(O)c1 | -10.3% [at 25.6 µM] | –
18 | Cc1cc(C)c(S(=O)(=O)Nc2cccc(C(F)(F)F)c2)c(C)c1 | -1.42% | –
19 | COc1ccc(-n2ccnc2SCC(=O)Nc2ccc(OC)cc2OC)cc1 | -14.2% | –
20 | C1CCc2nnnn2CC1 | -1.71% | –
21 | O=c1c(CCc2ccccc2)nc2cnc(Oc3ccccc3)nc2n1C1CC1 | -18.6% | –
22 | CC(C)(C)CNC(CO)C12CC3CC(CC(C3)C1)C2 (stereo not given) | – | 10 µM (active)
23 | COn1c(SCc2ccc(C)cc2C)nc2ccccc2c1=O | – | 6.31 µM (active)
24 | Nc1ncnc2c1nc(Sc1ccc(Cl)cc1)n2[C@@H]1O[C@H]2COP(=O)(O)O[C@@H]2[C@H]1O | -5.59% | –
25 | C=C1CCO[C@@]2([C@H](O)[C@@](C)(O)CO)NC(=O)[C@]1(O)NC2=O | 9.37% [at 11.4 µM] | –

Row | Structure (SMILES) | activity, negative = inhibition | AC50
26 | C[C@H](CN(C)C)C(=O)c1ccccc1C(=O)O | 9.39% [at 11.4 µM] | –
27 | CC1(C)C(=O)N(CCN2CCC(C(=O)c3ccc(F)cc3)CC2)c2ccccc21 | – | 1.26 µM (active)
28 | Oc1cc(O)cc(/C=C\c2ccc(O)c(O)c2)c1 | -5.72% | –
29 | O=C(O)Cc1cccnc1 | 16.4% [at 11.4 µM] | –
30 | O=C(CC1C(=O)NCCN1C(=S)Nc1ccccc1)Nc1ccc2c(c1)OCCO2 (stereo not given) | 4.52% | –
31 | NC(=O)c1ccc(C2SCC(=O)N2Cc2ccccc2)cc1 (stereo not given) | 0.406% | –
32 | CCn1nc(C(=O)Nc2ccccc2C)c(Cl)c1Cl | – | inactive
33 | CCCN1C(=O)C2(/C(=C(\O)c3ccc4c(c3)OCCO4)C(=O)C(=O)N2CCCOC)c2ccccc21 (stereo not given) | 16.7% | –
34 | COC(=O)c1ccccc1NC(=O)c1ccc(COc2ccc(C)c(C)c2)o1 | -19.6% | –
35 | CCCC[C@H]1C[C@@H]1[C@@H]1N(P(=O)(c2ccccc2)c2ccccc2)C[C@@](O)(c2ccccc2)CC12CC2 | – | 15.8 µM (active)
36 | COC(=O)[C@](C)(N)Cc1ccc(O)cc1 | 4.18% | –
37 | Cc1cc(Nc2ccccc2)nc(N)n1 | – | 11.2 µM (active)
38 | Cc1c(OC(=O)c2ccc([N+](=O)[O-])cc2)c2c(c[n+]1C)COC(C)(C)OC2 | 8.33% | –
39 | CCc1ccc(N(C(=O)c2csnn2)C(C(=O)NC(C)(C)C)c2ccncc2)cc1 (stereo not given) | -26.1% | –
40 | O=C1C2=C(Nc3cc([N+](=O)[O-])ccc3N2)O[C@@H]1c1c[nH]c2ccc(COc3ccccc3)cc12 | 5.7% [at 11.4 µM] | –
41 | CCCCOC(OCCCC)[C@H](O)CSc1ccc2ccccc2c1 | -15.8% [at 11.4 µM] | –
42 | CCOC(=O)CSC1=C(C#N)C(C)C2=C(CCCC2=O)N1 (stereo not given) | -12.6% | –
43 | COC(=O)[C@@]1(Cc2ccc(F)cc2)[C@@H]2C(=CC(=O)[C@H]2CC(=O)C(=O)N(C)C)CN1C(=O)c1ccccc1 | 0.486% | –
44 | Cc1cc(=O)oc(C)c1C(=O)NCc1cccnc1 | -3.68% | –
45 | CCn1c(SCC(=O)Nc2ccccc2C(=O)OC)nnc1-c1ccc(N)cc1 | -6.9% | –
46 | CCN1/C(=C/c2ccc3cccc(C)c3[n+]2CC)Sc2ccccc21 | – | 0.0708 µM (active)
47 | CC(C)(C)n1nc2c(c1NC(=O)c1ccc(S(=O)(=O)N3CCCCC3)cc1)CS(=O)C2 (stereo not given) | -11.7% | –
48 | Cc1nc(Sc2ccccc2)c(C#N)cc1-c1ccccc1 | -7.18% | –
49 | CCOC(=O)C1CCCN(C(=O)CCCOc2cc(=O)n(C)c3ccccc23)C1 (stereo not given) | -22.4% | –
50 | COc1cccc(Cn2c(=O)c(-c3ccccc3)nc3cnc(N(C)C)nc32)c1 | -12.2% | –

Row | Structure (SMILES) | activity, negative = inhibition | AC50
51 | C/C=C\C1=C(CO)C(=O)C2O[C@]2(CC=C(C)C)C1=O (stereo not given in full) | 0.497% [at 11.4 µM] | –
52 | CN(C)c1ncc2nc(-c3cc(F)cc(F)c3)c(=O)n(CCc3ccccc3)c2n1 | -8.92% | –
53 | CCN1CCN(c2nc3c(c(=O)[nH]c(=O)n3C)n2CCCSc2ncccn2)CC1 | -7.52% | –
54 | C[C@H]1COC(=O)[C@H](Cc2ccccc2)NC(=O)[C@@H](C)COC(=O)[C@H](Cc2ccccc2)NC1=O | 13.8% [at 11.4 µM] | –
55 | COc1cc2nc(N3CC=[N+](C(=O)c4ccco4)CC3)nc(N)c2cc1OC | -10% | –
56 | CCNc1ncc2nc(C)c(=O)n(Cc3cccs3)c2n1 | -10.2% | –
57 | CCOc1ccc(OCC)c(NC(=O)C2CCCN(S(=O)(=O)c3cccs3)C2)c1 (stereo not given) | -21.1% | –
58 | COc1cccc(OCc2nnc(SCC(=O)NCc3ccco3)n2C)c1 | -15% | –
59 | Cc1sc(=NC(=O)c2ccco2)n(C)c1-c1ccccc1 | -2.23% | –
60 | Oc1c(CN2CCOCC2)cc(-c2ccccc2)cc1CN1CCOCC1 | – | 12.6 µM (active)
61 | C1=C(CN2CCOCC2)COc2c1cccc2OC[C@@H]1CNCCO1 | 3.78% | –
62 | Nc1nc(Br)c2ccccc2c1-c1ccc(F)cc1 | -9.97% | –
63 | CCNS(=O)(=O)c1ccc(NS(C)(=O)=O)cc1 | -5.1% | –
64 | COc1cccc(-c2nccc(NCc3cccc(C)c3)n2)c1 | – | 10 µM (active)
65 | N[C@H](C(=O)O)[C@H](O)C(=O)O | 7.74% | –
66 | COc1ccc(-n2c(=O)[nH]cc(C(=O)Nc3ccc4c(c3)OCCO4)c2=O)cc1 | 3.8% | –
67 | CCOc1c2ccc(C(=O)NC3CCCc4ccccc43)cc2nn1C (stereo not given) | – | 7.94 µM (active)
68 | CN(C)Cc1ccccc1-c1cc(NC2CC2)ncn1 | – | 0.0398 µM (active)
69 | FC(F)(F)c1ccccc1-c1nc(NCc2cccnc2)c2ccccc2n1 | – | 15.8 µM (active)
70 | C/C(=N/O)[C@@H]1C[C@H](CC(=O)O)C1(C)C | -1.22% [at 11.4 µM] | –
71 | COc1cccc(Nc2ncc3nc(C)c(=O)n(-c4ccccc4)c3n2)c1 | -7.35% | –
72 | C[C@@](N)(C(=O)O)c1ccc(S(=O)(=O)O)cc1 | -0.825% | –
73 | CCOC(=O)c1ccc(Nc2nc(=O)c3cccnc3s2)cc1 | 14.5% | –
74 | COc1ccc(C(=O)n2nc(-c3ccccc3)nc2SC)cc1 | -5.42% | –
75 | CSC1=N/C(=C\c2ccc3c(c2)OCO3)C(=O)S1 | -11.1% | –

Row | Structure (SMILES) | activity, negative = inhibition | AC50
76 | Cc1nonc1NCn1nnc2ccccc21 | 8.37% | –
77 | Cc1nn(C(C)(C)C)c(OC(=O)c2ccco2)c1Sc1ccccc1 | -16.8% | –
78 | COc1ccccc1CN1CC2(CCN(C(=O)c3ccncc3)CC2)C1 | – | 0.794 µM (active)
79 | O=c1[nH]c2cc([N+](=O)[O-])c([N+](=O)[O-])cc2[nH]c1=O | -3.93% | –
80 | CC(=O)N1CCC2(CC1)CCN(c1ccc(-c3ccccc3)cc1)CC2 | -6.74% | –
81 | Cc1cc(NC(=O)C2C3C(=O)N(Cc4ccc(Cl)cc4)C(C(=O)NC(C)(C)C)C34C=CC2(C)O4)no1 (stereo not given) | 4.95% | –
82 | Cc1ccc(CONC(=O)/N=C/N(C)C)cc1 | -0.0637% | –
83 | CC(Cc1ccccc1)NC(=O)CSc1nc2nc3c(cc2c(=O)n1-c1ccccc1)COC(C)(C)C3 (stereo not given) | -28.9% | –
84 | CNc1ncnc2ccc(-c3ccccc3C#N)cc12 | -7.51% | –
85 | O=C(c1cccc(F)c1)N1CCC2(CCCN(c3cccc(-c4ccccc4)c3)C2)CC1 | -11.4% | –
86 | CN(Cc1ccco1)c1ncnc2ccc(-c3ccccc3C(F)(F)F)cc12 | – | 10 µM (active)
87 | O=C(CNC(=O)c1ccc([N+](=O)[O-])cc1)c1ccccc1 | 3.96% | –
88 | CCN(CC)C(=O)C1CCN(S(=O)(=O)c2ccc3oc4ccccc4c3c2)CC1 | -29.4% | –
89 | Cc1cc(S(=O)(=O)NCCN(C)C)c(C)s1 | -9.26% | –
90 | Cn1cccc1C(=O)N1CCC[C@@]2(CCN(c3ccncc3)C2)C1 | -6.49% | –
91 | CC(C)C(O)(C#CCN1CCCC1)c1ccccc1 (stereo not given) | – | 14.1 µM (active)
92 | Nc1c(-c2ccccc2)cnn1-c1cccc([N+](=O)[O-])c1 | -16.5% | –
93 | CC1=NCC[N@@+]1(CCc1ccccc1)Cc1ccccc1 | – | 0.0501 µM (active)
94 | NCCSCc1ccccc1Cl | – | 3.16 µM (active)
95 | CCNc1ncc2nc(CCc3ccccc3)c(=O)n(C3CC3)c2n1 | – | 0.398 µM (active)
96 | CC(=O)[C@H]1CC[C@@H]2[C@H]3CC=C4C[C@@H](O)CC[C@]4(C)[C@H]3CC[C@]12C | 13.6% [at 25.6 µM] | –
97 | CCOC(=O)CC(NC(=O)c1ccco1)c1ccc(OC)cc1 (stereo not given) | -7.1% | –
98 | Cc1ccc2nc(N3CCN(S(=O)(=O)c4ccc5c(c4)OCCO5)CC3)c(C#N)cc2c1 | -8.49% | –
99 | CCCNC(=O)OC[C@@H]1O[C@H](CCO/N=C\C[C@H]2C=C[C@H](OC(C)=O)[C@@H](COC(C)=O)O2)C=C[C@@H]1Oc1ccc(OC)cc1 | -15.6% [at 11.4 µM] | –
100 | Cn1cccc1C(=O)N1CCC[C@@]2(CCN(c3ccccc3)C2)C1 | -18.6% | –
